Compounds with a hit are over-represented: about 9.2% of the library has one in this group of screens.
Rab9 prom act: qHTS Assay for Rab9 Promoter Activators | Huh7 Rab9 promoter-luciferase reporter, luminescence, 24 h | Potency, µM (series often up to 9.22 µM), for the others: at the highest dose activation, negative = inhibition, actives largely listed as activators | hit rate 2.8% among 320,000 | AID 485297, 2010; also: % of control where 0% means no effect; nearly all actives have a fitted effect of over 60% in size
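Luminescence read-out: Huh7 cells stably expressing Rab9-luciferase, treated 24 h with compound at 37 °C, then lysed with luciferase reagent for 10 min at ambient before reading.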
SMN2 splice up: qHTS Assay for Enhancers of SMN2 Splice Variant Expression. hit rate 2.8% among 210,000. Potency, µM (doses to about 46.1 µM), inactives show at the highest dose activity change, positive = activation, hits mostly activators. HEK293 SMN2-luciferase splicing reporter, luminescence, 30-36 h; also: % of control where 0% means no effect; nearly all actives have a fitted effect of over 55% in size
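qHTS luciferase splicing reporter: luminescence rises when SMN2 exon 7 is included in transfected HEK293 cells. Compound exposure lasted 30-36 h at 37C, with 4.5 mM final sodium butyrate as control, followed by a ONE-Glo read.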
ELG1 repair inh: qHTS screen for small molecules that inhibit ELG1-dependent DNA repair in human embryonic kidney (HEK293T) cells expressing luciferase-tagged ELG1; hit rate 2.3% among 330,000; HEK293T ELG1-luciferase reporter, luminescence, 16 h; DNA damage induced by 5-fluorouridine; Potency, µM (doses to about 46.1 µM), for the others: at the highest dose activity change, negative = inhibition, hits mostly inhibitors; also: % is scaled to controls: 0 for no effect and ±100 for the full control effect; nearly all actives have a fitted effect of over 55% in size
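Quantitative HTS, concentration-response format. 2,000 cells/well co-treated with 5-fluorouridine and compound, 16 hr in 5% CO2 at 37 °C; ONE-Glo luminescence read after 30 min.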
FLuc modulator: qHTS profiling assay for firefly luciferase inhibitor/activator using purifed enzyme and Km concentrations of substrates (counterscreen for miR-21 project) | Luciferin 4-monooxygenase (Photinus pyralis), P08659 | purified FLuc, Km substrates, luminescence inhibition | Potency, µM (doses to about 57.5 µM), without a hit: at the highest dose activity change, negative = inhibition, most hits filed as inhibitors | hit rate 6.9% among 360,000;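 also: plate controls were vehicle for no effect and reference inhibitor for full effect; nearly all actives have a fitted effect of over 55% in size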
Target sequence (P08659 whole entry, looked up): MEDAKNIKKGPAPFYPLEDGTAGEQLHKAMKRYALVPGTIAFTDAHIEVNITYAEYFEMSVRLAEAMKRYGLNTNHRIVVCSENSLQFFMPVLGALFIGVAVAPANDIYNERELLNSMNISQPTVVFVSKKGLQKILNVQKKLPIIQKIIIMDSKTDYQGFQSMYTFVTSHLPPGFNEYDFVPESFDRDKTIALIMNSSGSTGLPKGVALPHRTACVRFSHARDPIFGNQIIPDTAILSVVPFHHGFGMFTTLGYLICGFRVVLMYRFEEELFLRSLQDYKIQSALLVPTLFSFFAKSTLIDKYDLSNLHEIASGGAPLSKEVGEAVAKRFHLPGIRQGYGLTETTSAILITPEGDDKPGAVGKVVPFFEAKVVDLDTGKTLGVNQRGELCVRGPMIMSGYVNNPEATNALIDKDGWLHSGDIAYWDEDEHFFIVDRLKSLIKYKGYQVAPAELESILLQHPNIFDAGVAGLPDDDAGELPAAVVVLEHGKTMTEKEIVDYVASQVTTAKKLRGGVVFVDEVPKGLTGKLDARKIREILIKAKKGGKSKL
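Purified P. pyralis luciferase, 10 nM final, with Km-level 10 uM D-luciferin and 10 uM ATP in 50 mM Tris acetate pH 7.5, 10 mM Mg acetate, 0.01% Tween-20, 0.05% BSA; 6-point qHTS titration about 60 µM downward; luminescence read.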
ELG1 genotox: qHTS screen for small molecules that induce genotoxicity in human embryonic kidney (HEK293T) cells expressing luciferase-tagged ELG1. hit rate 1.3% among 330,000. HEK293T ELG1-luciferase reporter, luminescence, 16 h. Potency, µM (titrated, usually from 46 µM), without a hit: top-dose activity change, positive = activation, actives largely listed as activators. AID 504466, 2011; also: % of control where 0% means no effect; nearly all actives have a fitted effect of over 60% in size
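Genotoxic stress is detected as increased luminescence from luciferase-tagged ELG1 in HEK293T cells, measured with ONE-Glo after a 16 hr treatment at 37 °C.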
NPC1 promoter act: qHTS Assay for NPC1 Promoter Activators | Huh7 NPC1 promoter luciferase reporter, 24 h | Potency, µM (series often up to 9.22 µM), inactives show at the highest dose activation, hits mostly activators | hit rate 2.4% among 320,000; also: % of control where 0% means no effect; nearly all actives have a fitted effect of over 60% in size
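Luminescence read-out of NPC1 promoter-driven luciferase in stably transfected Huh7 cells; compounds delivered in DMSO and left 24 h at 37C, 5% CO2, qHTS titration format.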
Starred values were filed as active, the others as inactive; ! = a repeat was not active. Calls follow the shape of the dose curve; as a rule, active = well fitted curve in the direction sought with a large enough effect; inconclusive = small, poorly fitted or top-dose-only effect, or another doubt; inactive = no such curve, though single readings can be large; an effect the other way counts as inactive or inconclusive. Potency is read from the fitted curve at half-maximal effect.

For CC(=O)c1ccc(NC(=O)CSc2nc(N3CCOCC3)nc(N3CCOCC3)n2)cc1 the results were Rab9 prom act 24%, ELG1 repair inh inconclusive, FLuc modulator -17%, ELG1 genotox 18µM* and NPC1 promoter act 28%.
Screening O=C(c1ccc(F)cc1F)N1CCN(c2ncccn2)CC1 returned Rab9 prom act 0%, SMN2 splice up -1%, ELG1 repair inh -6%, FLuc modulator -3%, ELG1 genotox 0% and NPC1 promoter act 2%.
`COc1cccc(NC(=O)CN(C)C(C)C(=O)Nc2ccc(S(=O)(=O)N3CCCC3)cc2)c1` (configuration not stated) gave Rab9 prom act -1%, SMN2 splice up -6%, ELG1 repair inh -28%, FLuc modulator -7%, ELG1 genotox -3% and NPC1 promoter act -4%.
C=CCc1c(C)nc2cc(-c3ccc(C)cc3)[nH]n2c1=O was read as Rab9 prom act inconclusive, ELG1 repair inh inconclusive, FLuc modulator 3µM*, ELG1 genotox 1.8µM* and NPC1 promoter act 1.6µM*.
`CC(=O)c1ccc(-c2ccc(C(=O)N3CCC(C(N)=O)CC3)o2)cc1` gave Rab9 prom act 29%, ELG1 repair inh inconclusive, FLuc modulator inconclusive, ELG1 genotox inconclusive and NPC1 promoter act inconclusive.
O=C(NCCc1c[nH]c2ccccc12)c1ccc(Cl)cc1 was read as Rab9 prom act 2.8µM*, ELG1 repair inh inconclusive, FLuc modulator 11µM*, ELG1 genotox inconclusive and NPC1 promoter act 1.8µM*.
Screening COc1cccc(NC(=O)CSc2nc(-c3ccccc3)nc3c2Cc2cc(Cl)ccc2O3)c1 returned SMN2 splice up -6% and FLuc modulator 2%.
Cc1ccccc1-c1nnc(SCC(=O)Nc2ccc3c(c2)OCCO3)n1N was read as Rab9 prom act -3%, SMN2 splice up -5%, ELG1 repair inh -12%, FLuc modulator -6%, ELG1 genotox 3% and NPC1 promoter act 0%.
Screening CC(C(=O)O)N1C(=O)/C(=C/C=C/c2ccco2)SC1=S (configuration not stated) returned Rab9 prom act 1%, SMN2 splice up -9%, ELG1 repair inh -2%, FLuc modulator 17µM*, ELG1 genotox 0% and NPC1 promoter act 8%.
Screening COc1ccc(C(=O)COc2cccc(NC(=O)c3ccco3)c2)cc1 returned Rab9 prom act -1%, SMN2 splice up -10%, ELG1 repair inh inconclusive, FLuc modulator 15µM*, ELG1 genotox -7% and NPC1 promoter act -2%.
For c1ccc(-c2nnc(SCCC3OCCCO3)o2)cc1 the results were Rab9 prom act 2.5µM*, SMN2 splice up 11µM*, ELG1 repair inh inconclusive, FLuc modulator 15µM*, ELG1 genotox inconclusive and NPC1 promoter act 2.5µM*.
`CCOc1cc(N2CCOCC2)c(OCC)cc1NC(=O)CSc1ccccc1C(=O)O` gave Rab9 prom act -5%, ELG1 repair inh -2%, FLuc modulator -1%, ELG1 genotox -3% and NPC1 promoter act -3%.
For O=C(Nc1ccc(F)cc1F)c1cc2nc3c(c(C(F)(F)F)n2n1)CCCC3 the results were Rab9 prom act 0.56µM*, SMN2 splice up 17%, ELG1 repair inh inconclusive, FLuc modulator 0.6µM*, ELG1 genotox inconclusive and NPC1 promoter act 1.1µM*.
For COc1cc(/C=C(\C#N)C(=O)Nc2ccccn2)ccc1O the results were Rab9 prom act -2%, ELG1 repair inh inconclusive, FLuc modulator 11µM*, ELG1 genotox inconclusive and NPC1 promoter act -3%.

Assay outcomes: PubChem, National Center for Advancing Translational Sciences (NCATS)
